Measurements as given in PubChem BioAssay AID1573 (National Center for Advancing Translational Sciences (NCATS), 2009).
Results filed as inconclusive are left out. Activity calls are given as the source filed them. Calls come from the whole dose curve; as a rule, active = well fitted inhibition curve with a large enough effect; inconclusive = small, poorly fitted or top-dose-only effect; inactive = no such curve, though single readings can be large or run the other way.

Molecular target: Thyroid hormone receptor beta (Homo sapiens) (UniProt P10828)
Sequence (P10828 whole entry, looked up): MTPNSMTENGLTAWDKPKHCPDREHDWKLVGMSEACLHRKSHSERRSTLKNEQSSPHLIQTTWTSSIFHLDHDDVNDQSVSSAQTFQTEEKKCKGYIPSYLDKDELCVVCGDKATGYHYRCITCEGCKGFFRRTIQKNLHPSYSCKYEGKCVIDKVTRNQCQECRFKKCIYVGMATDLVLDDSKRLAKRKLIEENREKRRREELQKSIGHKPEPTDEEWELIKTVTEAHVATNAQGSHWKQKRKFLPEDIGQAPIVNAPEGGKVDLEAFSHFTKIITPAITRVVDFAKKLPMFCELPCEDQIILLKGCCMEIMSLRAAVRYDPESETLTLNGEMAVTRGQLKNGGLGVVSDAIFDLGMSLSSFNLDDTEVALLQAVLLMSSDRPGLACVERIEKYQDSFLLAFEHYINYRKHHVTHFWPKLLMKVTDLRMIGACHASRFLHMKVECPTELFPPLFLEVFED
Test: Concentration Response Confirmation Assay for Inhibitors of the Interaction of Thyroid Hormone Receptor and Steroid Receptor Coregulator 2
Settings: TRb LBD + Texas Red SRC2 peptide, fluorescence polarization, 5 h; series mostly up to 92.2 µM; activity, negative = inhibition: at the top concentration
Text: NIH Molecular Libraries Probe Production Network [MLPCN] NIH Chemical Genomics Center [NCGC] MLPCN Grant: DK058080 Assay Provider: R. Kip Guy, St. Jude Children's Research Hospital NCGC Assay Overview: Thyroid receptor (TR) regulates many homeostatic processes including basal metabolism, cardiovascular function, body weight, and lipid trafficking. TR modulators are potential therapeutics for obesity and hyperlipidemias but current thyroid analogs have undesirable side effects, particularly cardiac stimulation. To identify inhibitors that specifically prevent the interaction of TR with the steroid receptor coregulator 2 (SRC2), a fluorescence polarization assay was screened. This assay detects interaction of the ligand-binding domain of human TRb with a Texas Red labeled SRC2 peptide, corresponding to a 20 amino acid region of the nuclear receptor interaction domain (Arnold et al., 2006). Small molecule inhibitors that block the interaction of TR and SRC2 are detected by a decrease in fluorescence polarization. This assay is a confirmation assay for AID 1469. Arnold, L. A.; Estebanez-Perpina, E.; Togashi, M.; Shelat, A.; Ocasio, C. A.; McReynolds, A. C.; Nguyen, P.; Baxter, J. D.; Fletterick, R. J.; Webb, P.; Guy, R. K. A high-throughput screening method to identify small molecule inhibitors of thyroid hormone receptor coactivator binding. Sci STKE 2006, p 13.
NCGC Assay Protocol Summary: For screening, 5 uL/well 0.6 uM TRb and 20 nM SRC2 Texas Red in protein buffer (20mM Tris hydrochloride, 100mM NaCl, 10% glycerol, 1mM EDTA, 0.01% NP-40, 1mM DTT, 1uM T3 and 5% DMSO) was dispensed into black solid 1536-well plates (Grenier) using a solenoid-based dispenser. Following transfer of 23 nL compound or DMSO vehicle by a pin tool, the plates were centrifuged 15 s at 1000 RPM and incubated 5 hr at ambient temperature. The plates were read by an Envision (Perkin Elmer) to detect fluorescence polarization of SRC2 Texas Red (555 nm excitation and 632 nm emission). Data were normalized to unbound (all components except TRb) and bound SRC2 Texas Red controls. In this assay, we provide % activity data for each concentration as well as potencies for the active compounds. Keywords: NIH Roadmap, MLPCN, MLI, MLSMR, qHTS, NCGC, qHTS, thyroid hormone receptor, steroid receptor coactivator, fluorescence polarization

Compound | activity, negative = inhibition
Cn1c(=O)[nH]c2nnc(-c3ccc(Cl)c(Cl)c3)nc2c1=O | 1.02% (inactive)
O=c1cc(C23CC4CC(CC(C4)C2)C3)[nH][nH]1 | -5.48% (inactive)
